Source: PubChem BioAssay AID1159580 (chemical genetic matrix, 2015)
The campaign covered roughly 5,500 compounds. About 2,000 (36%) were called active. Inconclusive results (about 18%) are left out. Rule as the data show it: active = normalized growth mostly below about 0.91 (no sharp cut-off); inconclusive = no clear call, values can overlap the other calls; inactive = mostly above about 0.92. The list shows a part of the results.

Assay: chemical genetic growth profiling, strain panel (AID 1159580);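 also: tested at 20 µM; growth read once vehicle control cultures reached saturation at 30 °C; 1 = growth at the plate median or of vehicle wells; lower values mean less growth of the strain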
Details: growth OD
[1] = S. cerevisiae deletion strains, locus YAL013W, strain DEP1, stronger effect = lower value
[2] = S. cerevisiae deletion strains, locus YCL061C, strain MRC1, stronger effect = lower value
[3] = S. cerevisiae deletion strains, locus YDR150W, strain NUM1, stronger effect = lower value
[4] = S. cerevisiae deletion strains, locus YGR229C, strain SMI1, stronger effect = lower value
[5] = S. cerevisiae deletion strains, locus YHR030C, strain SLT2, stronger effect = lower value
[6] = S. cerevisiae deletion strains, locus YJL187C, strain SWE1, stronger effect = lower value
[7] = S. cerevisiae deletion strains, locus YJR075W, strain HOC1, stronger effect = lower value
[8] = S. cerevisiae deletion strains, locus YNL322C, strain KRE1, stronger effect = lower value
[9] = S. cerevisiae deletion strains, locus YPL055C, strain LGE1, stronger effect = lower value
[10] = S. cerevisiae deletion strains, locus YBR229C, strain ROT2, stronger effect = lower value
[11] = S. cerevisiae deletion strains, locus YDL101C, strain DUN1, stronger effect = lower value
[12] = S. cerevisiae deletion strains, locus YEL061C, strain CIN8, stronger effect = lower value
[13] = S. cerevisiae deletion strains, locus YGR078C, strain PAC10, stronger effect = lower value
[14] = S. cerevisiae deletion strains, locus YHR087W, strain rtc3, stronger effect = lower value
[15] = S. cerevisiae deletion strains, locus YJR043C, strain POL32, stronger effect = lower value
[16] = S. cerevisiae deletion strains, locus YLR039C, strain RIC1, stronger effect = lower value
[17] = S. cerevisiae deletion strains, locus YLR058C, strain SHM2 (second series), stronger effect = lower value
[18] = S. cerevisiae deletion strains, locus YLR085C, strain ARP6, stronger effect = lower value
[19] = S. cerevisiae deletion strains, locus YLR262C, strain YPT6, stronger effect = lower value
[20] = S. cerevisiae deletion strains, locus YML094W, strain GIM5, stronger effect = lower value
[21] = S. cerevisiae deletion strains, locus YMR219W, strain ESC1, stronger effect = lower value
[22] = S. cerevisiae deletion strains, locus YMR263W, strain SAP30, stronger effect = lower value
[23] = S. cerevisiae deletion strains, locus YNL153C, strain GIM3, stronger effect = lower value
[24] = S. cerevisiae deletion strains, locus YNL298W, strain CLA4 (second series), stronger effect = lower value
[25] = S. cerevisiae deletion strains, locus YNR030W, strain Alg12, stronger effect = lower value
[26] = S. cerevisiae deletion strains, locus YPL241C, strain CIN2, stronger effect = lower value
[27] = S. cerevisiae deletion strains, locus YPR135W, strain CTF4, stronger effect = lower value
[28] = S. cerevisiae strains, strain wild type, stronger effect = lower value
[29] = S. cerevisiae deletion strains, locus YOL006C, strain TOP1, stronger effect = lower value

Measured: normalized growth

O=C(O)C1=CC(=C(c2ccc(O)c(C(=O)O)c2)c2ccc(O)c(C(=O)O)c2)C=CC1=O
active: [4] 0.823 | S. cerevisiae deletion strains, locus YMR058W, strain fet3, stronger effect = lower value 0.714 | S. cerevisiae deletion strains, locus YOR106W, strain vam3, stronger effect = lower value 0.836 | S. cerevisiae deletion strains, locus YPL051W, strain arl3, stronger effect = lower value 0.907
inactive: [1] 0.976 | S. cerevisiae deletion strains, locus YAL021C, strain ccr4, stronger effect = lower value 0.952 | S. cerevisiae deletion strains, locus YAL026C, strain drs2, stronger effect = lower value 0.983 | S. cerevisiae deletion strains, locus YAL030W, strain snc1, stronger effect = lower value 0.986 | S. cerevisiae deletion strains, locus YAL040C, strain CLN3, stronger effect = lower value 1.02 | S. cerevisiae deletion strains, locus YBL061C, strain skt5, stronger effect = lower value 0.963 | S. cerevisiae deletion strains, locus YBR009C, strain hhf1, stronger effect = lower value 1 | S. cerevisiae deletion strains, locus YBR023C, strain chs3, stronger effect = lower value 0.976 | S. cerevisiae deletion strains, locus YBR171W, strain sec66, stronger effect = lower value 0.963 | S. cerevisiae deletion strains, locus YBR231C, strain swc5, stronger effect = lower value 0.954 | S. cerevisiae deletion strains, locus YBR279W, strain paf1, stronger effect = lower value 0.968 | S. cerevisiae deletion strains, locus YCL011C, strain gbp2, stronger effect = lower value 0.974 | S. cerevisiae deletion strains, locus YCL016C, strain dcc1, stronger effect = lower value 0.995 | S. cerevisiae deletion strains, locus YCL061C, strain MRC1 (second series), stronger effect = lower value 0.98 | [2] 0.999 | S. cerevisiae deletion strains, locus YCL069W, strain vba3, stronger effect = lower value 0.972 | S. cerevisiae deletion strains, locus YCR088W, strain abp1, stronger effect = lower value 0.985 | S. cerevisiae deletion strains, locus YDL005C, strain med2, stronger effect = lower value 0.966 | S. cerevisiae deletion strains, locus YDL040C, strain nat1, stronger effect = lower value 0.987 | S. cerevisiae deletion strains, locus YDR001C, strain nth1, stronger effect = lower value 0.992 | S. cerevisiae deletion strains, locus YDR069C, strain doa4, stronger effect = lower value 0.917 | S. cerevisiae deletion strains, locus YDR137W, strain rgp1, stronger effect = lower value 1.06 | [3] 0.97 | S. cerevisiae deletion strains, locus YDR159W, strain sac3, stronger effect = lower value 1.03 | S. cerevisiae deletion strains, locus YDR195W, strain ref2 1 | S. cerevisiae deletion strains, locus YDR297W, strain sur2, stronger effect = lower value 0.978 | S. cerevisiae deletion strains, locus YDR334W, strain swr1, stronger effect = lower value 0.957 | S. cerevisiae deletion strains, locus YDR335W, strain msn5, stronger effect = lower value 0.965 | S. cerevisiae deletion strains, locus YDR392W, strain spt3, stronger effect = lower value 0.95 | S. cerevisiae deletion strains, locus YEL003W, strain gim4, stronger effect = lower value 0.973 | S. cerevisiae deletion strains, locus YEL037C, strain rad23, stronger effect = lower value 0.966 | S. cerevisiae deletion strains, locus YEL061C, strain CIN8 (second series), stronger effect = lower value 0.979 | S. cerevisiae deletion strains, locus YER002W, strain NOP16, stronger effect = lower value 1.02 | S. cerevisiae deletion strains, locus YER015W, strain faa2, stronger effect = lower value 0.952 | S. cerevisiae deletion strains, locus YER016W, strain bim1, stronger effect = lower value 0.985 | S. cerevisiae deletion strains, locus YER111C, strain swi4, stronger effect = lower value 0.961 | S. cerevisiae deletion strains, locus YER155C, strain BEM2 (second series), stronger effect = lower value 0.953 | S. cerevisiae deletion strains, locus YFR010W, strain ubp6, stronger effect = lower value 0.976 | S. cerevisiae deletion strains, locus YGL167C, strain pmr1, stronger effect = lower value 0.97 | S. cerevisiae deletion strains, locus YGL173C, strain kem1, stronger effect = lower value 0.984 | S. cerevisiae deletion strains, locus YGL227W, strain vid30, stronger effect = lower value 0.988 | S. cerevisiae deletion strains, locus YGL240W, strain doc1, stronger effect = lower value 0.985 | S. cerevisiae deletion strains, locus YGL253W, strain hxk2, stronger effect = lower value 0.978 | S. cerevisiae deletion strains, locus YHR013C, strain ard1, stronger effect = lower value 0.952 | S. cerevisiae deletion strains, locus YHR027C, strain rpn1, stronger effect = lower value 0.98 | [5] 1.01 | S. cerevisiae deletion strains, locus YHR079C, strain IRE1, stronger effect = lower value 1 | S. cerevisiae deletion strains, locus YHR142W, strain chs7, stronger effect = lower value 0.946 | S. cerevisiae deletion strains, locus YJL092W, strain hpr5, stronger effect = lower value 0.97 | S. cerevisiae deletion strains, locus YJL095W, strain BCK1 (second series), stronger effect = lower value 0.963 | S. cerevisiae deletion strains, locus YJL095W, strain BCK1, stronger effect = lower value 0.982 | S. cerevisiae deletion strains, locus YJL115W, strain asf1, stronger effect = lower value 0.999 | S. cerevisiae deletion strains, locus YJL129C, strain trk1, stronger effect = lower value 1.01 | S. cerevisiae deletion strains, locus YJL154C, strain vps35, stronger effect = lower value 0.982 | S. cerevisiae deletion strains, locus YJL164C, strain tpk1, stronger effect = lower value 0.969 | S. cerevisiae deletion strains, locus YJL166W, strain qcr8, stronger effect = lower value 0.979 | [6] 0.969 | S. cerevisiae deletion strains, locus YJR066W, strain TOR1, stronger effect = lower value 0.877 | [7] 0.974 | S. cerevisiae deletion strains, locus YKL160W, strain elf1, stronger effect = lower value 0.976 | S. cerevisiae deletion strains, locus YKR026C, strain gcn3, stronger effect = lower value 0.989 | S. cerevisiae deletion strains, locus YKR091W, strain srl3, stronger effect = lower value 0.981 | S. cerevisiae deletion strains, locus YLL001W, strain dnm1, stronger effect = lower value 0.998 | S. cerevisiae deletion strains, locus YLL026W, stronger effect = lower value 0.985 | S. cerevisiae deletion strains, locus YLL041C, strain sdh2, stronger effect = lower value 0.981 | S. cerevisiae deletion strains, locus YLR027C, strain aat2, stronger effect = lower value 0.981 | S. cerevisiae deletion strains, locus YLR113W, strain HOG1, stronger effect = lower value 1.05 | S. cerevisiae deletion strains, locus YLR221C, strain rsa3, stronger effect = lower value 0.983 | S. cerevisiae deletion strains, locus YLR258W, strain gsy2, stronger effect = lower value 0.967 | S. cerevisiae deletion strains, locus YLR262C, strain YPT6 (second series), stronger effect = lower value 0.973 | S. cerevisiae deletion strains, locus YLR320W, strain mms22, stronger effect = lower value 0.985 | S. cerevisiae deletion strains, locus YLR342W, strain FKS1, stronger effect = lower value 0.978 | S. cerevisiae deletion strains, locus YLR357W, strain rsc2, stronger effect = lower value 0.857 | S. cerevisiae deletion strains, locus YLR370C, strain arc18, stronger effect = lower value 0.98 | S. cerevisiae deletion strains, locus YLR384C, strain iki3, stronger effect = lower value 0.957 | S. cerevisiae deletion strains, locus YML120C, strain ndi1, stronger effect = lower value 0.978 | S. cerevisiae deletion strains, locus YMR125W, strain sto1, stronger effect = lower value 0.958 | S. cerevisiae deletion strains, locus YMR129W, stronger effect = lower value 0.989 | S. cerevisiae deletion strains, locus YMR205C, strain PFK2, stronger effect = lower value 1.01 | S. cerevisiae deletion strains, locus YMR231W, strain pep5, stronger effect = lower value 0.946 | S. cerevisiae deletion strains, locus YNL071W, strain lat1, stronger effect = lower value 0.974 | S. cerevisiae deletion strains, locus YNL175C, strain NOP13, stronger effect = lower value 1 | S. cerevisiae deletion strains, locus YNL183C, strain NPR1, stronger effect = lower value 0.913 | S. cerevisiae deletion strains, locus YNL197C, strain WHI3, stronger effect = lower value 1 | S. cerevisiae deletion strains, locus YNL209W, strain ssb2, stronger effect = lower value 0.952 | S. cerevisiae deletion strains, locus YNL224C, strain SQS1, stronger effect = lower value 1.03 | S. cerevisiae deletion strains, locus YNL248C, strain rpa49, stronger effect = lower value 0.999 | S. cerevisiae deletion strains, locus YNL322C, strain KRE1 (second series), stronger effect = lower value 0.999 | [8] 0.93 | S. cerevisiae deletion strains, locus YNR049C, strain mso1, stronger effect = lower value 0.992 | S. cerevisiae deletion strains, locus YOR001W, strain rrp6, stronger effect = lower value 0.959 | S. cerevisiae deletion strains, locus YOR070C, strain gyp1, stronger effect = lower value 0.995 | S. cerevisiae deletion strains, locus YOR080W, strain dia2, stronger effect = lower value 0.988 | S. cerevisiae deletion strains, locus YOR083W, strain WHI5 (second series), stronger effect = lower value 0.999 | S. cerevisiae deletion strains, locus YOR083W, strain WHI5, stronger effect = lower value 0.97 | S. cerevisiae deletion strains, locus YOR231W, strain MKK1, stronger effect = lower value 1.01 | S. cerevisiae deletion strains, locus YOR265W, strain rbl2, stronger effect = lower value 0.99 | S. cerevisiae deletion strains, locus YOR270C, strain vph1, stronger effect = lower value 0.942 | S. cerevisiae deletion strains, locus YOR290C, strain snf2, stronger effect = lower value 0.966 | [9] 0.961 | S. cerevisiae deletion strains, locus YPL078C, strain atp4, stronger effect = lower value 0.982 | S. cerevisiae deletion strains, locus YPL106C, strain sse1, stronger effect = lower value 0.915 | S. cerevisiae deletion strains, locus YPL240C, strain hsp82, stronger effect = lower value 0.973 | S. cerevisiae deletion strains, locus YPL256C, strain CLN2, stronger effect = lower value 1.06

Cc1ccc(Sc2nc(C)c([N+](=O)[O-])c(C)c2C#N)cc1
inactive: [1] 0.969 | [10] 0.982 | [11] 0.997 | [3] 0.99 | [12] 0.934 | [13] 0.979 | [4] 0.978 | [14] 0.975 | [15] 0.967 | [7] 0.952 | S. cerevisiae deletion strains, locus YKL190W, strain CNB1, stronger effect = lower value 0.977 | [17] 0.969 | [18] 0.883 | [20] 1.01 | [21] 0.979 | [22] 0.97 | S. cerevisiae deletion strains, locus YMR307W, strain GAS1, stronger effect = lower value 0.763 | [23] 0.994 | [24] 0.947 | [8] 0.974 | [25] 0.965 | [9] 0.963 | [26] 1.06 | [27] 0.828 | [28] 0.974
active: [5] 0.625 | [16] 0.664 | [19] 0.732

NC(=S)CS(=O)(=O)c1ccc(C(F)(F)F)cc1
inactive: [1] 0.977 | [10] 1.01 | [2] 1.02 | [11] 1.03 | [3] 0.998 | [12] 1.03 | [13] 1.01 | [5] 1.03 | [14] 1.01 | [6] 1.02 | [15] 1.01 | [7] 1.02 | [16] 1.09 | [17] 1.02 | [19] 1.07 | [20] 1.01 | [21] 1.02 | [22] 1.04 | S. cerevisiae deletion strains, locus YNL128W, strain TEP1, stronger effect = lower value 1.03 | [23] 1.02 | [24] 1.03 | [8] 1 | [25] 0.992 | [29] 1.23 | [9] 0.952 | [26] 1.09 | [27] 0.969
active: [18] 1.23 [resistant]

CC(=O)CS(=O)(=O)c1ccc(Cl)cc1
inactive: [1] 1.02 | [10] 1.01 | [2] 1.01 | [11] 1.01 | S. cerevisiae deletion strains, locus YDL134C, strain PPH21, stronger effect = lower value 1 | [3] 0.969 | [12] 1.02 | [13] 1 | [5] 1 | [14] 0.998 | [6] 0.995 | [15] 0.988 | [7] 0.995 | [16] 1.02 | [17] 1 | [18] 1.04 | [19] 1.03 | [20] 1.02 | [21] 1.01 | [22] 0.969 | [23] 0.995 | [24] 0.992 | [8] 1.01 | [25] 1 | [29] 1.01 | [9] 1 | [26] 1.02 | [27] 0.933 | [28] 1
